This note sets out measurements from PubChem BioAssay (Tox21).

Inconclusive results are not listed. Where a call stands in place of a potency, no number is given. The source made the active and inactive calls. Unless noted, calls follow the shape of the dose curve; as a rule, active = well fitted cell-killing curve with a large enough effect in the repeat runs; inconclusive = weak or mixed curves, or effect the other way; inactive = no such curve, though single readings can be large or run the other way.

Chain of Bile acid receptor (Homo sapiens) (Q96RI1 whole entry, looked up): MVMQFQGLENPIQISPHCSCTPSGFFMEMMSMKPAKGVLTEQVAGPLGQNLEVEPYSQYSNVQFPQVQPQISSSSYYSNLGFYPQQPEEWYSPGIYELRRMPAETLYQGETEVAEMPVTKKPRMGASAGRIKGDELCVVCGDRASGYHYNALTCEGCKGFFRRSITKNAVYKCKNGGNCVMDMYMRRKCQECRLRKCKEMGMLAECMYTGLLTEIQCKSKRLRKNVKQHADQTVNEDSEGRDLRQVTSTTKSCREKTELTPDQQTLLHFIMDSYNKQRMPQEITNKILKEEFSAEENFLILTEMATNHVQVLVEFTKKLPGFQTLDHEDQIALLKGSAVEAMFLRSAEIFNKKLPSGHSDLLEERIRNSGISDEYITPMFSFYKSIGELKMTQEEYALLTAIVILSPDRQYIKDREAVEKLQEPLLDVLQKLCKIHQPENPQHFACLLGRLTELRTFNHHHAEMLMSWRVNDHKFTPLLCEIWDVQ
Chain of Peroxisome proliferator-activated receptor delta (Homo sapiens) (Q03181 whole entry, looked up): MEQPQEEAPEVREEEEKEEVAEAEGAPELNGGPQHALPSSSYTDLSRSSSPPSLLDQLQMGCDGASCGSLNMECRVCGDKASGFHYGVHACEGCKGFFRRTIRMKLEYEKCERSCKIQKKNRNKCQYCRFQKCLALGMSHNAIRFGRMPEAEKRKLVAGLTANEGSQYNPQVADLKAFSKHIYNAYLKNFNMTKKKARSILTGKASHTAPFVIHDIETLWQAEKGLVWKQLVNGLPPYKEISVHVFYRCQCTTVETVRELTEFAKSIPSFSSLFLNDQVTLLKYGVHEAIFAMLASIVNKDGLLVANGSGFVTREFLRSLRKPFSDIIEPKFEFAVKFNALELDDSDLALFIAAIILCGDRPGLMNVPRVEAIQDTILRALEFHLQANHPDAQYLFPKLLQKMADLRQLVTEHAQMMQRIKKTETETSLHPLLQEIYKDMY

The target in one experiment is Peroxisome proliferator-activated receptor delta (Homo sapiens) (UniProt Q03181). Briefly: qHTS assay to identify small molecule antagonists of the peroxisome proliferator-activated receptor delta (PPARd) signaling pathway (AID 743215; active = well fitted inhibition curve with a large enough effect in the signal ratio in the repeat runs, not every such curve was filed as active; the % refers to the signal ratio;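 also: cells stimulated with agonist L165041 at 300 nM final during compound exposure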). As to conditions: HEK293H PPARd-UAS-bla, beta-lactamase FRET ratio, antagonist, 17 h; series mostly up to 62 µM. Summed up:
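Antagonist-mode beta-lactamase reporter screen: HEK293H cells with UAS-bla under PPARd control, stimulated by 300 nM L165041 (final) alongside test compound for 17 h at 37 C, then FRET fluorescence after 2 h substrate incubation.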
(In general: Quantitative high-throughput screening tests each substance at several concentrations.)
In the case of `OCCCCC(O)CO` (stereo unspecified), the outcome was inactive.
In the case of `CCCCCCCCC(=O)Cl`, the result was inactive.
`CC(C)CCCCOC(=O)c1ccccc1C(=O)OCCCCC(C)C`: the result was inactive.
Consider `C=COCCOCCOCCOC=C`, for which the outcome was inactive.
Turning to `CCCCCCCCC1CCC(=O)O1` (stereo unspecified), the result was inactive.
Regarding `CC1COc2ccccc2N1` (stereo unspecified), the result was inactive.
Consider `CCCCNC1CC(C)(C)NC(C)(C)C1`, for which the outcome was inactive.
Same read-out and setting: with `C#CC(C)N(C)C(=O)Nc1ccc(Cl)cc1` (stereo unspecified) the entry was “inactive”.
In the case of `CN1C(C)(C)CCCC1(C)C`, the outcome was inactive.
Same read-out and setting: to `O=C(c1ccc(O)cc1)c1ccc(O)c(O)c1O` belongs “inactive”; to `C[C@@H]1O[C@@H](O[C@@H]2[C@@H](O)[C@H](OCCc3ccc(O)c(O)c3)O[C@H](CO[C@@H]3O[C@H](CO)[C@@H](O)[C@H](O)[C@H]3O)[C@H]2OC(=O)/C=C/c2ccc(O)c(O)c2)[C@H](O)[C@H](O)[C@H]1O`, “inactive”.
The same measure, in the same setting: to `CCCC(=O)C(C)=O` belongs “inactive”; to `CCCOC(OCCC)OCCC`, “inactive”; to `COc1cc(N)ccc1C`, “inactive”.
On the same count and under the same terms, with `CC(N)C(=O)OC(C)(C)Cc1ccc(Cl)cc1` (stereo unspecified) the entry was “inactive”.
As for `CCCN1C[C@H](CSC)C[C@@H]2c3cccc4[nH]cc(c34)C[C@H]21`, the result was inactive.
In the case of `CC(C(=O)O)c1ccc2c(c1)CC(=O)c1ccccc1S2` (stereo unspecified), the result was inactive.
For `COCCOC(=O)C1=C(C)NC(C)=C(C(=O)OC(C)C)C1c1cccc([N+](=O)[O-])c1` (stereo unspecified), the result was inactive.
The same measure, in the same setting: to `COc1cc2c(cc1OC)[C@@H]1CC(=O)[C@@H](CC(C)C)CN1CC2` belongs “inactive”; to `Cc1cc2cc3c(C)cc(=O)oc3c(C)c2o1`, “inactive”; to `Cc1ccc(S(=O)(=O)O)c(C)c1`, “inactive”.
Consider `Nc1ccc([N+](=O)[O-])c(N)c1`, for which the outcome was inactive.

The next experiment deals with Bile acid receptor (Homo sapiens) (UniProt Q96RI1). Briefly: qHTS assay to identify small molecule antagonists of the farnesoid-X-receptor (FXR) signaling pathway (AID 743217; active = well fitted inhibition curve with a large enough effect in the signal ratio in the repeat runs, not every such curve was filed as active; the % refers to the signal ratio). The following applies: HEK293T FXR-UAS-bla, beta-lactamase ratio, CDCA-stimulated, 16 h; series mostly up to 62.6 µM. An outline of the steps:
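Beta-lactamase reporter under UAS control in HEK 293T cells; compound exposure 16 h at 37 °C in the presence of chenodeoxycholic acid (50 uM final); signal from B/G FRET substrate after 2 h at room temperature.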
Turning to `c1ccc2nccnc2c1`, the Potency entry is “inactive”.
For the compound `O=C(NCCc1c[nH]c2ccccc12)c1cccnc1`, the Potency result is “inactive”.
For `O=C(c1ccc(O)cc1)c1ccc(O)c(O)c1O`, the Potency result was “inactive”.
`CCCOC(OCCC)OCCC`: the Potency result is “inactive”.
On the same count and under the same terms, with `C=CCCCCCCCCCCCC` the entry was “inactive”; with `Cc1ccccc1N=O`, “inactive”.

Test system in the next experiment: not listed separately
Kind of experiment: qHTS assay to identify small molecule agonists of the farnesoid-X-receptor (FXR) signaling pathway - cell viability counter screen (AID 743218). Also: nearly all actives have a fitted effect of over 45% in size. Also: potency is read from the fitted curve at half-maximal effect. As to conditions: FXR-bla HEK293T viability, CellTiter-Glo luminescence, 16 h; series mostly up to 62.6 µM. Summed up:
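In GeneBLAzer FXR-UAS-bla HEK 293T cells, compounds act for 16 h at 37 C. Cell viability is then scored in the reporter wells by CellTiter-Glo, 30 min at RT, luminescence.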
On to `OCCCCC(O)CO` (stereo unspecified), for which the Potency result is “inactive”.
For the compound `CCCCCCCCC(=O)Cl`, the Potency result was “inactive”.
With `CC(C)CCCCOC(=O)c1ccccc1C(=O)OCCCCC(C)C`, the Potency result is “inactive”.
With `C=COCCOCCOCCOC=C`, the Potency entry is “inactive”.
Turning to `c1ccc2nccnc2c1`, the Potency result is “inactive”.
On to `O=C(NCCc1c[nH]c2ccccc12)c1cccnc1`, for which the Potency entry is “inactive”.
For the compound `CCCCCCCCC1CCC(=O)O1` (stereo unspecified), the Potency result is “inactive”.
Regarding `CC1COc2ccccc2N1` (stereo unspecified), the Potency entry was “inactive”.
For `CCCCNC1CC(C)(C)NC(C)(C)C1`, the Potency entry is “inactive”.
For the compound `C#CC(C)N(C)C(=O)Nc1ccc(Cl)cc1` (stereo unspecified), the Potency is 436 nM (active).
As for `CN1C(C)(C)CCCC1(C)C`, the Potency entry is “inactive”.
For `O=S(=O)(O)c1cc(O)c2ccc(Nc3ccccc3)cc2c1`, the Potency entry is “inactive”.
Same read-out and setting: to `CC(C)c1ccc2cc(C(C)C)ccc2c1` belongs “inactive”; to `O=C(c1ccc(O)cc1)c1ccc(O)c(O)c1O`, “inactive”; to `CC(C)(C)c1nnc(NS(=O)(=O)c2ccc(N)cc2)s1`, “inactive”.
For the compound `C[C@@H]1O[C@@H](O[C@@H]2[C@@H](O)[C@H](OCCc3ccc(O)c(O)c3)O[C@H](CO[C@@H]3O[C@H](CO)[C@@H](O)[C@H](O)[C@H]3O)[C@H]2OC(=O)/C=C/c2ccc(O)c(O)c2)[C@H](O)[C@H](O)[C@H]1O`, the Potency result is “inactive”.
Take `CC(C)CC(=O)O`: the Potency result is “inactive”.
Consider `Cc1cccc(OCC(O)CNC(C)(C)C)c1C` (stereo unspecified), for which the Potency entry is “inactive”.
Take `CCCC(=O)C(C)=O`: the Potency entry is “inactive”.
Same read-out and setting: to `O=S(=O)(O)c1ccc2cc(O)c(S(=O)(=O)O)cc2c1` belongs “inactive”; to `CCCOC(OCCC)OCCC`, “inactive”; to `COc1cc(N)ccc1C`, “inactive”.
For the compound `COc1cc(NS(=O)(=O)c2ccc(N)cc2)nc(OC)n1`, the Potency entry was “inactive”.
`CC(C)(C)c1cc(CCC(=O)NN)cc(C(C)(C)C)c1O`: the Potency entry was “inactive”.
For `CC(C(=O)O)c1ccc2c(c1)CC(=O)c1ccccc1S2` (stereo unspecified), the Potency result was “inactive”.
With `CC(C)C(=O)OCCc1ccccc1`, the Potency result is “inactive”.
In the case of `COCCOC(=O)C1=C(C)NC(C)=C(C(=O)OC(C)C)C1c1cccc([N+](=O)[O-])c1` (stereo unspecified), the Potency result was “inactive”.
As to `COc1cc2c(cc1OC)[C@@H]1CC(=O)[C@@H](CC(C)C)CN1CC2`, the Potency result is “inactive”.
Consider `C=CCCCCCCCCCCCC`, for which the Potency entry is “inactive”.
Take `Cc1cc2cc3c(C)cc(=O)oc3c(C)c2o1`: the Potency entry is “inactive”.
As to `CC1=CCC(C(C)C)=CC1`, the Potency entry is “inactive”.
In the case of `Cc1ccc(S(=O)(=O)O)c(C)c1`, the Potency entry was “inactive”.
Consider `Cc1ccccc1N=O`, for which the Potency entry is “inactive”.
Consider `CC[C@H](C)C(=O)O[C@H]1C[C@H](O)C=C2C=C[C@H](C)[C@H](CC[C@@H](O)C[C@@H](O)CC(=O)O)[C@H]21`, for which the Potency entry was “inactive”.

Another experiment concerns the target Bile acid receptor (Homo sapiens) (UniProt Q96RI1). Kind of experiment: qHTS assay to identify small molecule agonists of the farnesoid-X-receptor (FXR) signaling pathway (AID 743220; active = well fitted activation curve with a large enough effect in the signal ratio in the repeat runs, not every such curve was filed as active; the % refers to the signal ratio). As to conditions: HEK293T FXR-UAS-bla, beta-lactamase FRET ratio, 16 h; series mostly up to 62.6 µM. An outline of the steps: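 Beta-lactamase reporter under UAS control in GeneBLAzer FXR HEK 293T cells (5000/well) measured with LiveBLAzer FRET substrate after 2 h at room temperature. Compound exposure lasted 16 h at 37C.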
`OCCCCC(O)CO` (stereo unspecified): the Potency result is “inactive”.
Same read-out and setting: with `CCCCCCCCC(=O)Cl` the entry was “inactive”; with `c1ccc2nccnc2c1`, “inactive”.
As to `O=C(NCCc1c[nH]c2ccccc12)c1cccnc1`, the Potency result was “inactive”.
The same measure, in the same setting: with `CCCCCCCCC1CCC(=O)O1` (stereo unspecified) the entry was “inactive”.
Regarding `C#CC(C)N(C)C(=O)Nc1ccc(Cl)cc1` (stereo unspecified), the Potency entry was “inactive”.
For `CN1C(C)(C)CCCC1(C)C`, the Potency result was “inactive”.
Take `O=C(c1ccc(O)cc1)c1ccc(O)c(O)c1O`: the Potency result is “inactive”.
Take `CCCC(=O)C(C)=O`: the Potency result was “inactive”.
Same read-out and setting: with `CCCOC(OCCC)OCCC` the entry was “inactive”.
Regarding `COc1cc(N)ccc1C`, the Potency result is “inactive”.
With `CC(C)C(=O)OCCc1ccccc1`, the Potency result is “inactive”.
Consider `C=CCCCCCCCCCCCC`, for which the Potency result is “inactive”.
`Cc1ccccc1N=O`: the Potency entry is “inactive”.
